Assay results from article PMC11062922 (Nature Chemical Biology, 2023).
Like-named read-outs stand apart in the source and are kept apart here.

Key:
Settings in all cases: read-out: apparent Kd, n = 1
CLK4 = tested on: CLK4
FER = tested on: FER
FLT4 = tested on: FLT4
[1] = compound concentrations:100 nM and 1000 nM (sheet 'Lestaurtinib' of Supplementary Table 1),run:Lestaurtinib_02795_R1,Plate:MR022
[2] = compound concentrations:100 nM and 1000 nM (sheet 'Lestaurtinib' of Supplementary Table 1),run:Lestaurtinib_02795_R2,Plate:MR022
[3] = compound concentrations:100 nM and 1000 nM (sheet 'Lestaurtinib' of Supplementary Table 1),run:Lestaurtinib_02802_R2,Plate:MR029
[4] = compound concentrations:100 nM and 1000 nM (sheet 'Lestaurtinib' of Supplementary Table 1),run:Lestaurtinib_02802_R3,Plate:MR029
[5] = compound concentrations:100 nM and 1000 nM (sheet 'Lestaurtinib' of Supplementary Table 1),run:Lestaurtinib_03172_R3,Plate:MR031
[6] = compound concentrations:100 nM and 1000 nM (sheet 'Lestaurtinib' of Supplementary Table 1),run:Lestaurtinib_03252_R2,Plate:MR032
[7] = compound concentrations:100 nM and 1000 nM (sheet 'Lestaurtinib' of Supplementary Table 1),run:Lestaurtinib_03260_R1,Plate:MR033
[8] = compound concentrations:100 nM and 1000 nM (sheet 'Lestaurtinib' of Supplementary Table 1),run:Lestaurtinib_03260_R2,Plate:MR033
[9] = compound concentrations:100 nM and 1000 nM (sheet 'Lestaurtinib' of Supplementary Table 1),run:Lestaurtinib_03260_R3,Plate:MR033
[10] = compound concentrations:100 nM and 1000 nM (sheet 'Lestaurtinib' of Supplementary Table 1),run:Lestaurtinib_02339_R1,Plate:MR001
[11] = compound concentrations:100 nM and 1000 nM (sheet 'Lestaurtinib' of Supplementary Table 1),run:Lestaurtinib_02339_R2,Plate:MR001
[12] = compound concentrations:100 nM and 1000 nM (sheet 'Lestaurtinib' of Supplementary Table 1),run:Lestaurtinib_02364_R2,Plate:MR002

Substance: Lestaurtinib
- potency estimated from few doses (CLK4; compound concentrations:100 nM and 1000 nM (sheet 'Lestaurtinib' of Supplementary Table 1),run:Lestaurtinib_02768_R3,Plate:MR028): 50.7 nM
- potency estimated from few doses (CLK4; [1]): 63.3 nM
- potency estimated from few doses (CLK4; [2]): 42.4 nM
- potency estimated from few doses (CLK4; [3]): 62.9 nM
- potency estimated from few doses (CLK4; [4]): 42.9 nM
- potency estimated from few doses (CLK4; compound concentrations:100 nM and 1000 nM (sheet 'Lestaurtinib' of Supplementary Table 1),run:Lestaurtinib_02896_R1,Plate:MR030): 45.2 nM
- potency estimated from few doses (CLK4; compound concentrations:100 nM and 1000 nM (sheet 'Lestaurtinib' of Supplementary Table 1),run:Lestaurtinib_02896_R2,Plate:MR030): 44.9 nM
- potency estimated from few doses (CLK4; [5]): 82.5 nM
- potency estimated from few doses (CLK4; [6]): 38.7 nM
- potency estimated from few doses (CLK4; [7]): 95 nM
- potency estimated from few doses (CLK4; [8]): 130 nM
- potency estimated from few doses (CLK4; [9]): 60.5 nM
- potency estimated from few doses (FER; [10]): 361 nM
- potency estimated from few doses (FER; [11]): 254 nM
- potency estimated from few doses (FER; compound concentrations:100 nM and 1000 nM (sheet 'Lestaurtinib' of Supplementary Table 1),run:Lestaurtinib_02339_R3,Plate:MR001): 336 nM
- potency estimated from few doses (FER; compound concentrations:100 nM and 1000 nM (sheet 'Lestaurtinib' of Supplementary Table 1),run:Lestaurtinib_02364_R1,Plate:MR002): 298 nM
- potency estimated from few doses (FER; [12]): 396 nM
- potency estimated from few doses (FER; compound concentrations:100 nM and 1000 nM (sheet 'Lestaurtinib' of Supplementary Table 1),run:Lestaurtinib_02367_R1,Plate:MR003): 327 nM
- potency estimated from few doses (FER; compound concentrations:100 nM and 1000 nM (sheet 'Lestaurtinib' of Supplementary Table 1),run:Lestaurtinib_02367_R2,Plate:MR003): 319 nM
- potency estimated from few doses (FER; compound concentrations:100 nM and 1000 nM (sheet 'Lestaurtinib' of Supplementary Table 1),run:Lestaurtinib_02367_R3,Plate:MR003): 310 nM
- potency estimated from few doses (FER; compound concentrations:100 nM and 1000 nM (sheet 'Lestaurtinib' of Supplementary Table 1),run:Lestaurtinib_02381_R1,Plate:MR004): 385 nM
- potency estimated from few doses (FER; compound concentrations:100 nM and 1000 nM (sheet 'Lestaurtinib' of Supplementary Table 1),run:Lestaurtinib_02381_R2,Plate:MR004): 362 nM
- potency estimated from few doses (FER; compound concentrations:100 nM and 1000 nM (sheet 'Lestaurtinib' of Supplementary Table 1),run:Lestaurtinib_02381_R3,Plate:MR004): 336 nM
- potency estimated from few doses (FER; compound concentrations:100 nM and 1000 nM (sheet 'Lestaurtinib' of Supplementary Table 1),run:Lestaurtinib_02407_R3,Plate:MR005): 459 nM
- potency estimated from few doses (FER; compound concentrations:100 nM and 1000 nM (sheet 'Lestaurtinib' of Supplementary Table 1),run:Lestaurtinib_02422_R3,Plate:MR006): 307 nM
- potency estimated from few doses (FER; compound concentrations:100 nM and 1000 nM (sheet 'Lestaurtinib' of Supplementary Table 1),run:Lestaurtinib_02437_R2,Plate:MR007): 347 nM
- potency estimated from few doses (FER; compound concentrations:100 nM and 1000 nM (sheet 'Lestaurtinib' of Supplementary Table 1),run:Lestaurtinib_02437_R3,Plate:MR007): 30.6 nM
- potency estimated from few doses (FER; compound concentrations:100 nM and 1000 nM (sheet 'Lestaurtinib' of Supplementary Table 1),run:Lestaurtinib_02438_R1,Plate:MR008): 352 nM
- potency estimated from few doses (FER; compound concentrations:100 nM and 1000 nM (sheet 'Lestaurtinib' of Supplementary Table 1),run:Lestaurtinib_02438_R2,Plate:MR008): 345 nM
- potency estimated from few doses (FER; compound concentrations:100 nM and 1000 nM (sheet 'Lestaurtinib' of Supplementary Table 1),run:Lestaurtinib_02438_R3,Plate:MR008): 356 nM
- potency estimated from few doses (FER; compound concentrations:100 nM and 1000 nM (sheet 'Lestaurtinib' of Supplementary Table 1),run:Lestaurtinib_02443_R1,Plate:MR009): 347 nM
- potency estimated from few doses (FER; compound concentrations:100 nM and 1000 nM (sheet 'Lestaurtinib' of Supplementary Table 1),run:Lestaurtinib_02443_R2,Plate:MR009): 358 nM
- potency estimated from few doses (FER; compound concentrations:100 nM and 1000 nM (sheet 'Lestaurtinib' of Supplementary Table 1),run:Lestaurtinib_02473_R2,Plate:MR010): 343 nM
- potency estimated from few doses (FER; compound concentrations:100 nM and 1000 nM (sheet 'Lestaurtinib' of Supplementary Table 1),run:Lestaurtinib_02482_R1,Plate:MR011): 406 nM
- potency estimated from few doses (FER; compound concentrations:100 nM and 1000 nM (sheet 'Lestaurtinib' of Supplementary Table 1),run:Lestaurtinib_02482_R2,Plate:MR011): 336 nM
- potency estimated from few doses (FER; compound concentrations:100 nM and 1000 nM (sheet 'Lestaurtinib' of Supplementary Table 1),run:Lestaurtinib_02487_R1,Plate:MR012): 221 nM
- potency estimated from few doses (FER; compound concentrations:100 nM and 1000 nM (sheet 'Lestaurtinib' of Supplementary Table 1),run:Lestaurtinib_02496_R1,Plate:MR013): 306 nM
- potency estimated from few doses (FER; compound concentrations:100 nM and 1000 nM (sheet 'Lestaurtinib' of Supplementary Table 1),run:Lestaurtinib_02566_R1,Plate:MR014): 269 nM
- potency estimated from few doses (FER; compound concentrations:100 nM and 1000 nM (sheet 'Lestaurtinib' of Supplementary Table 1),run:Lestaurtinib_02572_R2,Plate:MR015): 259 nM
- potency estimated from few doses (FER; compound concentrations:100 nM and 1000 nM (sheet 'Lestaurtinib' of Supplementary Table 1),run:Lestaurtinib_02572_R3,Plate:MR015): 447 nM
- potency estimated from few doses (FER; compound concentrations:100 nM and 1000 nM (sheet 'Lestaurtinib' of Supplementary Table 1),run:Lestaurtinib_02584_R1,Plate:MR017): 332 nM
- potency estimated from few doses (FER; compound concentrations:100 nM and 1000 nM (sheet 'Lestaurtinib' of Supplementary Table 1),run:Lestaurtinib_02584_R3,Plate:MR017): 351 nM
- potency estimated from few doses (FER; compound concentrations:100 nM and 1000 nM (sheet 'Lestaurtinib' of Supplementary Table 1),run:Lestaurtinib_02601_R2,Plate:MR018): 394 nM
- potency estimated from few doses (FER; compound concentrations:100 nM and 1000 nM (sheet 'Lestaurtinib' of Supplementary Table 1),run:Lestaurtinib_02601_R3,Plate:MR018): 42.4 nM
- potency estimated from few doses (FER; compound concentrations:100 nM and 1000 nM (sheet 'Lestaurtinib' of Supplementary Table 1),run:Lestaurtinib_02606_R2,Plate:MR019): 83.6 nM
- potency estimated from few doses (FER; compound concentrations:100 nM and 1000 nM (sheet 'Lestaurtinib' of Supplementary Table 1),run:Lestaurtinib_02606_R3,Plate:MR019): 355 nM
- potency estimated from few doses (FER; compound concentrations:100 nM and 1000 nM (sheet 'Lestaurtinib' of Supplementary Table 1),run:Lestaurtinib_02624_R3,Plate:MR020): 365 nM
- potency estimated from few doses (FER; compound concentrations:100 nM and 1000 nM (sheet 'Lestaurtinib' of Supplementary Table 1),run:Lestaurtinib_02724_R2,Plate:MR021): 436 nM
- potency estimated from few doses (FER; compound concentrations:100 nM and 1000 nM (sheet 'Lestaurtinib' of Supplementary Table 1),run:Lestaurtinib_02748_R1,Plate:MR024): 268 nM
- potency estimated from few doses (FER; compound concentrations:100 nM and 1000 nM (sheet 'Lestaurtinib' of Supplementary Table 1),run:Lestaurtinib_02748_R3,Plate:MR024): 278 nM
- potency estimated from few doses (FER; compound concentrations:100 nM and 1000 nM (sheet 'Lestaurtinib' of Supplementary Table 1),run:Lestaurtinib_02752_R1,Plate:MR025): 356 nM
- potency estimated from few doses (FER; compound concentrations:100 nM and 1000 nM (sheet 'Lestaurtinib' of Supplementary Table 1),run:Lestaurtinib_02752_R2,Plate:MR025): 297 nM
- potency estimated from few doses (FER; compound concentrations:100 nM and 1000 nM (sheet 'Lestaurtinib' of Supplementary Table 1),run:Lestaurtinib_02752_R3,Plate:MR025): 327 nM
- potency estimated from few doses (FER; compound concentrations:100 nM and 1000 nM (sheet 'Lestaurtinib' of Supplementary Table 1),run:Lestaurtinib_02765_R1,Plate:MR026): 564 nM
- potency estimated from few doses (FER; compound concentrations:100 nM and 1000 nM (sheet 'Lestaurtinib' of Supplementary Table 1),run:Lestaurtinib_02765_R2,Plate:MR026): 481 nM
- potency estimated from few doses (FER; compound concentrations:100 nM and 1000 nM (sheet 'Lestaurtinib' of Supplementary Table 1),run:Lestaurtinib_02765_R3,Plate:MR026): 549 nM
- potency estimated from few doses (FER; compound concentrations:100 nM and 1000 nM (sheet 'Lestaurtinib' of Supplementary Table 1),run:Lestaurtinib_02766_R1,Plate:MR027): 277 nM
- potency estimated from few doses (FER; compound concentrations:100 nM and 1000 nM (sheet 'Lestaurtinib' of Supplementary Table 1),run:Lestaurtinib_02766_R2,Plate:MR027): 25.3 nM
- potency estimated from few doses (FER; compound concentrations:100 nM and 1000 nM (sheet 'Lestaurtinib' of Supplementary Table 1),run:Lestaurtinib_02766_R3,Plate:MR027): 321 nM
- potency estimated from few doses (FER; [1]): 454 nM
- potency estimated from few doses (FER; [2]): 356 nM
- potency estimated from few doses (FER; compound concentrations:100 nM and 1000 nM (sheet 'Lestaurtinib' of Supplementary Table 1),run:Lestaurtinib_02795_R3,Plate:MR022): 372 nM
- potency estimated from few doses (FER; [3]): 296 nM
- potency estimated from few doses (FER; [4]): 12.4 nM
- potency estimated from few doses (FER; compound concentrations:100 nM and 1000 nM (sheet 'Lestaurtinib' of Supplementary Table 1),run:Lestaurtinib_03172_R2,Plate:MR031): 386 nM
- potency estimated from few doses (FER; [5]): 315 nM
- potency estimated from few doses (FER; [6]): 25 nM
- potency estimated from few doses (FER; [7]): 469 nM
- potency estimated from few doses (FER; [8]): 487 nM
- potency estimated from few doses (FER; [9]): 351 nM
- potency estimated from few doses (FLT4; [10]): 345 nM
- potency estimated from few doses (FLT4; [11]): 300 nM
- potency estimated from few doses (FLT4; [12]): 289 nM
